Experimental data reported in publication PMC7862700, “An all-to-all approach to the identification of sequence-specific readers for epigenetic DNA modifications on cytosine”.

Experiments:
Assay in all cases: DAPPL (digital affinity profiling via proximity ligation, sequencing); 10 mM Tris-HCl pH 7.5, 50 mM NaCl, 1 mM DTT, 4% glycerol, room temperature, 30 min; GST-TFs on glutathione beads, 16-mer random dsDNA library, 0.1% formaldehyde crosslink after washing; high values mean tight binding
FEV = biological target: T1, FEV (Homo sapiens, UniProt Q99581 1-238); details: protein: recombinant; tags: N-terminal GST; dsDNA, one strand shown
T1 sequence: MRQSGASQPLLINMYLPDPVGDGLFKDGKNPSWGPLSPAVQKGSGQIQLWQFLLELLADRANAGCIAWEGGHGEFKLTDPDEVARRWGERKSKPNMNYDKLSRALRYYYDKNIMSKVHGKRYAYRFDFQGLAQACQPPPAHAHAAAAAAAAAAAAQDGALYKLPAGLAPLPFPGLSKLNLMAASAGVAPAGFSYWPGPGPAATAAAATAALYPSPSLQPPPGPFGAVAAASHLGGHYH
Summary of the method: (§1)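 GST fusions of human transcription factors were expressed in yeast and captured with glutathione beads. Once given DNA barcodes and pooled alongside a tag-only sample, they were incubated for 30 min at room temperature with 200 nmole of a random double-stranded 16-mer DNA library in Tris/NaCl/DTT/glycerol buffer, then washed, crosslinked (0.1% formaldehyde), proximity-ligated, PCR-amplified and sequenced on an Illumina NextSeq500. The binding signal of each hexamer is its read frequency for a factor divided by its frequency for the tag-only sample.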

ETV5 = ETV5 (Homo sapiens, UniProt P41161 1-510); details: protein: recombinant; tags: N-terminal GST; dsDNA, one strand shown
ETV5, sequence (P41161 whole entry): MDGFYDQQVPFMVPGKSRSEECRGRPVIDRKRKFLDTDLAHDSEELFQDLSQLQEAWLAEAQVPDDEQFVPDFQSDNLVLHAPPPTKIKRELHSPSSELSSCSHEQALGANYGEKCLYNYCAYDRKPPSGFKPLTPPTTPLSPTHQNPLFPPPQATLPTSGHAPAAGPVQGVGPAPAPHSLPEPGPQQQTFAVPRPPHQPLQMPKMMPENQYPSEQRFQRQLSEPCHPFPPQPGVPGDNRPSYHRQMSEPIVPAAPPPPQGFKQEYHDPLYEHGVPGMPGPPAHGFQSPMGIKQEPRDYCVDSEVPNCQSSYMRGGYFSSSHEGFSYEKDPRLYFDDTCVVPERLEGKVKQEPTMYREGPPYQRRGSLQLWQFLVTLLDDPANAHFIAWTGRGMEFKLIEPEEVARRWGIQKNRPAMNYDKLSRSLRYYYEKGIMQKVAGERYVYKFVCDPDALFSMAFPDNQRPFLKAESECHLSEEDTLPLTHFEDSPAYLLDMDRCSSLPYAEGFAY
Summary of the method: as §1

HSF1 = HSF1 (Homo sapiens, UniProt Q00613 1-529); details: protein: recombinant; tags: N-terminal GST; chain copies: 3; dsDNA, one strand shown
HSF1, sequence (Q00613 whole entry): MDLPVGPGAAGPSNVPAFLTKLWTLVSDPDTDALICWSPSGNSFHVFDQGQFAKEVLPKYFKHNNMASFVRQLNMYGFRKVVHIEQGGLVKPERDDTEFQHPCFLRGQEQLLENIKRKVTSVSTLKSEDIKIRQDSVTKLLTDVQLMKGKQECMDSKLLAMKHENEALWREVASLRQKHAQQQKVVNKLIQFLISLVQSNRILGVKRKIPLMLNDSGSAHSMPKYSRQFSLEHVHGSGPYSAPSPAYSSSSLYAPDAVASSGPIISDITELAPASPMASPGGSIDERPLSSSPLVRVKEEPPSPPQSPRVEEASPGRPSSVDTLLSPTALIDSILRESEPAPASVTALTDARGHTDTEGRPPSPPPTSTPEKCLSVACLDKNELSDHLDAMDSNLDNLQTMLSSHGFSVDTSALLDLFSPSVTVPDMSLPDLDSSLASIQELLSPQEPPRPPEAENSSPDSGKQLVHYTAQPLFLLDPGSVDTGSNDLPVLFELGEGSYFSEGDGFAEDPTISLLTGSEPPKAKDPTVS
Summary of the method: as §1

SPIC = biological target: T2, SPIC (Homo sapiens, UniProt Q8N5J4 1-248); details: protein: recombinant; tags: N-terminal GST; dsDNA, one strand shown
T2 sequence: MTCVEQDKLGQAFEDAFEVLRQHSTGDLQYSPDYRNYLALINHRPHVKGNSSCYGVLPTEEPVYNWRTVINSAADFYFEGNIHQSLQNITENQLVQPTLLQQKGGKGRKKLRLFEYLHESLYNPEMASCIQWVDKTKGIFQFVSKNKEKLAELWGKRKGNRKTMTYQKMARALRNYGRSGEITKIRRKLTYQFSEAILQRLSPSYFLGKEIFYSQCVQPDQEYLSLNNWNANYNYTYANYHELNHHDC
Summary of the method: as §1

ELF4 = ELF4 (Homo sapiens, UniProt Q99607 1-663); details: protein: recombinant; tags: N-terminal GST; dsDNA, one strand shown
ELF4, sequence (Q99607 whole entry): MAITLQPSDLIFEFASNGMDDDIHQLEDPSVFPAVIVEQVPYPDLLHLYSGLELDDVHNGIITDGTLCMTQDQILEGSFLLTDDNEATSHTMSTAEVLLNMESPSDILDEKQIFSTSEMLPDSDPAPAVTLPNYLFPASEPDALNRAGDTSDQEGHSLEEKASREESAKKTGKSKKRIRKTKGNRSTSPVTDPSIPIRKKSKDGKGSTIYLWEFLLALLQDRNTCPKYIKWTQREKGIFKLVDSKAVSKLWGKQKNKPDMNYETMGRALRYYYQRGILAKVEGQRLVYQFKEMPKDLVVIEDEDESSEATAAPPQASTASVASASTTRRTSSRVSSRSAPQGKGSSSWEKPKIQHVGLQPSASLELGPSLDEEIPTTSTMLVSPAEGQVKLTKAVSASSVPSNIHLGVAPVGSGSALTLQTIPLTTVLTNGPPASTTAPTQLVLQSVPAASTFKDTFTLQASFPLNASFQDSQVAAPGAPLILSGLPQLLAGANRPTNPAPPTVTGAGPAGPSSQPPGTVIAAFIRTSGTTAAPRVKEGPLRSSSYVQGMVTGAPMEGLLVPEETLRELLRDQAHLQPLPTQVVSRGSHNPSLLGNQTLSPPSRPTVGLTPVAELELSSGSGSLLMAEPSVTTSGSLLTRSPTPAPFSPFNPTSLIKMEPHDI
Summary of the method: as §1

ELK4 = biological target: T3, ELK4 (Homo sapiens, UniProt P28324-2 1-405); details: protein: recombinant; tags: N-terminal GST; dsDNA, one strand shown
T3 sequence: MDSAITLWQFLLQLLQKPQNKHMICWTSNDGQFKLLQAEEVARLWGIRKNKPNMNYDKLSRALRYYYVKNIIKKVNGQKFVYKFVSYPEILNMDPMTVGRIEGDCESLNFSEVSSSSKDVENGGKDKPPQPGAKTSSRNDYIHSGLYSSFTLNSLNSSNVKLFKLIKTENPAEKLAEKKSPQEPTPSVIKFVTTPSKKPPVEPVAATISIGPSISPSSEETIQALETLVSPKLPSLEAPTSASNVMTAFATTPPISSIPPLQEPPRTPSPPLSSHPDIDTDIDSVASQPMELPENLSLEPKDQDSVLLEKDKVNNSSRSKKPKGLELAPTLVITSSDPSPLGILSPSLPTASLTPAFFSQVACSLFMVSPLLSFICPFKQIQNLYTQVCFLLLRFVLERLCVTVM
Summary of the method: as §1

ETV2 = biological target: T4, ETV2 (Homo sapiens, UniProt O00321 1-342); details: protein: recombinant; tags: N-terminal GST; dsDNA, one strand shown
T4 sequence: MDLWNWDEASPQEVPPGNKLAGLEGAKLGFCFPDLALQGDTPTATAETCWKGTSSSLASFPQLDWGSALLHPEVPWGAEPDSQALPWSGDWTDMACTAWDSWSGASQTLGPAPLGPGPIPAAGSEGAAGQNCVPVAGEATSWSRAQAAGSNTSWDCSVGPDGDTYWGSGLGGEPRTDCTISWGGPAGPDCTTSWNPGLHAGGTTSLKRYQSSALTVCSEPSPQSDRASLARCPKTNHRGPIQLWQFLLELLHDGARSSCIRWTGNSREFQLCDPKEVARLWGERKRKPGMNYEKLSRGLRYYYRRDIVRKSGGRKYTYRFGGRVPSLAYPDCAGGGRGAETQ
Summary of the method: as §1

ELF3 = biological target: T5, ELF3 (Homo sapiens, UniProt P78545 1-371); details: protein: recombinant; tags: N-terminal GST; dsDNA, one strand shown
T5 sequence: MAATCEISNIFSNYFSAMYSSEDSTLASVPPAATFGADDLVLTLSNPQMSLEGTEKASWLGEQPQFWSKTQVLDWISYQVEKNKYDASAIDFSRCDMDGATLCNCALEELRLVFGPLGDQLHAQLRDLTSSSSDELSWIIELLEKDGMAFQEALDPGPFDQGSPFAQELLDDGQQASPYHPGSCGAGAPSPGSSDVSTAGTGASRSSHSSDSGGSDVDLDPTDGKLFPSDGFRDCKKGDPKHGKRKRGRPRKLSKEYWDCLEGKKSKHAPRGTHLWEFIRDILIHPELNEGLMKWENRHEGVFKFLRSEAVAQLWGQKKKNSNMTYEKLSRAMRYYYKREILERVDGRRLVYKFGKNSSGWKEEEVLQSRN
Summary of the method: as §1

CRX = CRX (Homo sapiens, UniProt O43186 1-299); details: protein: recombinant; tags: N-terminal GST; dsDNA, one strand shown
CRX, sequence (O43186 whole entry): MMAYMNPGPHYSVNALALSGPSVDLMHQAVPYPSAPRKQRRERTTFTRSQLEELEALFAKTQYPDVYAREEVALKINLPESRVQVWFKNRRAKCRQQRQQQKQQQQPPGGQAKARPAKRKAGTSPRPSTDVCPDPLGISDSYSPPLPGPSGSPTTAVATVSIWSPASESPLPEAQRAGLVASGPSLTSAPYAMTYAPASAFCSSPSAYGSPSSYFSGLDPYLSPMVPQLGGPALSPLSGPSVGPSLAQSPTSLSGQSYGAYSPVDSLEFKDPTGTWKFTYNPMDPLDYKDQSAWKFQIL
Summary of the method: as §1

ETV1 = ETV1 (Homo sapiens, UniProt P50549 1-477); details: protein: recombinant; tags: N-terminal GST; dsDNA, one strand shown
ETV1, sequence (P50549 whole entry): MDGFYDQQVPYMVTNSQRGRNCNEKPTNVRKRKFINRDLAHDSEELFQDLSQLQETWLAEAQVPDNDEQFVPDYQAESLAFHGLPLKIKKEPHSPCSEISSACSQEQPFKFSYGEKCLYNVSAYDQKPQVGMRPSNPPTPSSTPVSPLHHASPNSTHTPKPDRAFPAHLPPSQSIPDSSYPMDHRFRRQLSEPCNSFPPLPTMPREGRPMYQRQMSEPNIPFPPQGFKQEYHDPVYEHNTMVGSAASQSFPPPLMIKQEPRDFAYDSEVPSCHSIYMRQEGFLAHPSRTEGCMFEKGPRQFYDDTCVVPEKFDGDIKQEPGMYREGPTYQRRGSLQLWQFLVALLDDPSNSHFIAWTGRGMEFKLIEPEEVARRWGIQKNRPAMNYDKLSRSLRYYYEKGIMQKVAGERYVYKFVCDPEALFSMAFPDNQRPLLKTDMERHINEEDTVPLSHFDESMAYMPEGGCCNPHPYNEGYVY
Summary of the method: as §1

ERF = biological target: T6, ERF (Homo sapiens, UniProt P50548 1-548); details: protein: recombinant; tags: N-terminal GST; dsDNA, one strand shown
T6 sequence: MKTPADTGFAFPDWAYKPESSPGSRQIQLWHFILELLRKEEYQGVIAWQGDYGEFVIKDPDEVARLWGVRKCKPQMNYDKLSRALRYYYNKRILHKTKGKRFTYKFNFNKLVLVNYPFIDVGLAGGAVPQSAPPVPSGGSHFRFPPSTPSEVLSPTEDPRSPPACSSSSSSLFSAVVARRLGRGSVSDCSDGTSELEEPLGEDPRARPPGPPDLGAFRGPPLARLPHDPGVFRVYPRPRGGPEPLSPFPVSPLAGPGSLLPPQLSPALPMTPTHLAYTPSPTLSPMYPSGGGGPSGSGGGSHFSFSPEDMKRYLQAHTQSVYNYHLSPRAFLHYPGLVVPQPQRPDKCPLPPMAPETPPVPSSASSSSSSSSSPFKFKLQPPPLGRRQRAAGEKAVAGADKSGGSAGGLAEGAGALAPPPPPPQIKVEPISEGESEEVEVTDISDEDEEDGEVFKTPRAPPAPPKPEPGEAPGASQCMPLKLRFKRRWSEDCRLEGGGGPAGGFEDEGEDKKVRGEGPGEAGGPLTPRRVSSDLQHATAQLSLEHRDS
Summary of the method: as §1

ETV3L = biological target: T7, ETV3L (Homo sapiens, UniProt Q6ZN32 1-361); details: protein: recombinant; tags: N-terminal GST; dsDNA, one strand shown
T7 sequence: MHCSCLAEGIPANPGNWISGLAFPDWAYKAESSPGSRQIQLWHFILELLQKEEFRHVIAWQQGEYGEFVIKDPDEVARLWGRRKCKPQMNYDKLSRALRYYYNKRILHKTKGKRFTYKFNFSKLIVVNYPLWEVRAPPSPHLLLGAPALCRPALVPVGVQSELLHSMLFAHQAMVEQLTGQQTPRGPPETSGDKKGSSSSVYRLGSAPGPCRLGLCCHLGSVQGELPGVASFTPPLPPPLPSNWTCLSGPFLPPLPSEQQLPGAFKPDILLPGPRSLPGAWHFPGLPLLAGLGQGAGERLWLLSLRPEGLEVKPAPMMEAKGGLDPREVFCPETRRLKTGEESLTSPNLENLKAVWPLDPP
Summary of the method: as §1

ETS2 = biological target: T8, ETS2 (Homo sapiens, UniProt P15036 1-469); details: protein: recombinant; tags: N-terminal GST; dsDNA, one strand shown
T8 sequence: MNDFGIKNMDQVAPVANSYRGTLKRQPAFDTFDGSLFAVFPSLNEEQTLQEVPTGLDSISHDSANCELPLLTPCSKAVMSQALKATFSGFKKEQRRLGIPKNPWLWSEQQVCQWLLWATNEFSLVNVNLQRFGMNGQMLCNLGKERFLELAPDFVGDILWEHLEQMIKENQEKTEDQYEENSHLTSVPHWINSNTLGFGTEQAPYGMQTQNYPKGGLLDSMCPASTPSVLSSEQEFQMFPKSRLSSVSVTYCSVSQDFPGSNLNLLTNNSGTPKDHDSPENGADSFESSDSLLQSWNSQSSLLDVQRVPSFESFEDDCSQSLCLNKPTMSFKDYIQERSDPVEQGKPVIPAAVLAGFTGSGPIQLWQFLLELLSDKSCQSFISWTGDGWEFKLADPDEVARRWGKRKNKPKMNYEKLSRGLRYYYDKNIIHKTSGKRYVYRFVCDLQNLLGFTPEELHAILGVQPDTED
Summary of the method: as §1

SPDEF = biological target: T9, SPDEF (Homo sapiens, UniProt O95238 1-335); details: protein: recombinant; tags: N-terminal GST; dsDNA, one strand shown
T9 sequence: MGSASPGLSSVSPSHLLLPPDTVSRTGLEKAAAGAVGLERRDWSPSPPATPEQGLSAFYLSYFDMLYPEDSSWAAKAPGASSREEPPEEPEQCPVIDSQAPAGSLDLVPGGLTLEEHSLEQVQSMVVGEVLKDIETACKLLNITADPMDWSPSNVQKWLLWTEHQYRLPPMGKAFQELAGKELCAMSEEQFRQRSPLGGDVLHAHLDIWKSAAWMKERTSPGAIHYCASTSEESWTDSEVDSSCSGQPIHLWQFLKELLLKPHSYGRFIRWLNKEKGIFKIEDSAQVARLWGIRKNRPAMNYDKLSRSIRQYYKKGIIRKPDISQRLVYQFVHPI
Summary of the method: as §1

ETV7 = biological target: T10, ETV7 (Homo sapiens, UniProt Q9Y603 1-341); details: protein: recombinant; tags: N-terminal GST; dsDNA, one strand shown
T10 sequence: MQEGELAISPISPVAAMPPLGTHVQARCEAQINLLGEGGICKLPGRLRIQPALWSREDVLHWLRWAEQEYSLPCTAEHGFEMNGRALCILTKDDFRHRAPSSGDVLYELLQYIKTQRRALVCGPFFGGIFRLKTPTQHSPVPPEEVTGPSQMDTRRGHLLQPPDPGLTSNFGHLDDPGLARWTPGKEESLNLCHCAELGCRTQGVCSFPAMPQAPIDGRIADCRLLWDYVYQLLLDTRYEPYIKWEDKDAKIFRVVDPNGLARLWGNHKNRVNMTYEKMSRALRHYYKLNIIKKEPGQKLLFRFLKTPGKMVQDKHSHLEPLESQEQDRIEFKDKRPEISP
Summary of the method: as §1

ELF5 = biological target: T11, ELF5 (Homo sapiens, UniProt Q9UKW6-2 1-255); details: protein: recombinant; tags: N-terminal GST; dsDNA, one strand shown
T11 sequence: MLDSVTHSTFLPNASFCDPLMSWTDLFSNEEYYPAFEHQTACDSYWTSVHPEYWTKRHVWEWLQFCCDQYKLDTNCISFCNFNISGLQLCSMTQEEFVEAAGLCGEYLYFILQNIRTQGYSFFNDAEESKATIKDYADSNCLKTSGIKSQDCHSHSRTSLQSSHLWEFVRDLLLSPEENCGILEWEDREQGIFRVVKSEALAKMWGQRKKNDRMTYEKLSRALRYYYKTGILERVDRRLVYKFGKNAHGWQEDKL
Summary of the method: as §1

ETV3 = biological target: T12, ETV3 (Homo sapiens, UniProt P41162-2 1-143); details: protein: recombinant; tags: N-terminal GST; dsDNA, one strand shown
T12 sequence: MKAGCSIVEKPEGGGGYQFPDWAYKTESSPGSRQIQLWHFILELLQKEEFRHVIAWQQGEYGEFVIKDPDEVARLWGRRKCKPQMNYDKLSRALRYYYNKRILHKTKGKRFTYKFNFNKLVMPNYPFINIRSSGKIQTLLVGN
Summary of the method: as §1

ETV6 = ETV6 (Homo sapiens, UniProt P41212 1-452); details: protein: recombinant; tags: N-terminal GST; dsDNA, one strand shown
ETV6, sequence (P41212 whole entry): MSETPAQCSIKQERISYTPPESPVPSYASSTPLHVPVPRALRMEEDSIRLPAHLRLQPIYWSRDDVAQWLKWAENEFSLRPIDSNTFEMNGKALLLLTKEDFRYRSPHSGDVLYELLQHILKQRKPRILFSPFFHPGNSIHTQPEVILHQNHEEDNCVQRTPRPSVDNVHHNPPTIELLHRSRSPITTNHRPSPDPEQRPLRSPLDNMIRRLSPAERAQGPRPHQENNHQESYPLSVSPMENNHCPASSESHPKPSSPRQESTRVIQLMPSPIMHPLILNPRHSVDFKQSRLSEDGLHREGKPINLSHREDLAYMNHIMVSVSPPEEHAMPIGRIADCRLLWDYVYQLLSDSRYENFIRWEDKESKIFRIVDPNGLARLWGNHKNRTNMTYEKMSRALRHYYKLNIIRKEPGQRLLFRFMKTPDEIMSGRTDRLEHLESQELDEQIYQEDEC
Summary of the method: as §1

TACGCT
binding signal (FEV): 1.32 fold enrichment (6-mer frequency, TF over GST control) | binding signal (ETV5): 1.3 fold enrichment (6-mer frequency, TF over GST control) | binding signal (HSF1): 1.28 fold enrichment (6-mer frequency, TF over GST control) | binding signal (SPIC): 1.21 fold enrichment (6-mer frequency, TF over GST control) | binding signal (ELF4): 1.39 fold enrichment (6-mer frequency, TF over GST control) | binding signal (ELK4): 1.26 fold enrichment (6-mer frequency, TF over GST control) | binding signal (ETV2): 1.23 fold enrichment (6-mer frequency, TF over GST control) | binding signal (ELF3): 1.29 fold enrichment (6-mer frequency, TF over GST control) | binding signal (CRX): 1.48 fold enrichment (6-mer frequency, TF over GST control) | binding signal (ETV1): 1.25 fold enrichment (6-mer frequency, TF over GST control) | binding signal (ERF): 1.4 fold enrichment (6-mer frequency, TF over GST control) | binding signal (ETV3L): 1.27 fold enrichment (6-mer frequency, TF over GST control) | binding signal (ETS2): 1.22 fold enrichment (6-mer frequency, TF over GST control) | binding signal (SPDEF): 1.32 fold enrichment (6-mer frequency, TF over GST control) | binding signal (ETV7): 1.31 fold enrichment (6-mer frequency, TF over GST control) | binding signal (ELF5): 1.24 fold enrichment (6-mer frequency, TF over GST control) | binding signal (ETV3): 1.42 fold enrichment (6-mer frequency, TF over GST control) | binding signal (ETV6): 1.28 fold enrichment (6-mer frequency, TF over GST control)
